{"source": "paper PMC5892938", "about": "“SARNAclust: Semi-automatic detection of RNA protein binding motifs from immunoprecipitation data”", "note": "Over roughly 11,000 sequences, “log2 fold change” has its median near 0.00022; the highest 2% begin near 0.34. The list shows a part of the results."}
{"molecular_target": "GST-SBP-SLBP (stem-loop binding protein) (Homo sapiens, UniProt Q14493 1-270)", "assay": "targeted RNA Bind-n-Seq; RBNS binding buffer: 25 mM Tris pH 7.5, 150 mM KCl, 3 mM MgCl2, 0.1% Tween, 0.5 mg/mL BSA, 1 mM DTT; 27 nM protein, 750 pM RNA pool; temperature not stated; high values mean tight binding", "details": "protein: recombinant; tags: N-terminal GST and SBP (pGEX6P1-SBP); structured_RNA", "how_it_was_run": "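The GST-SBP-tagged protein was expressed in Rosetta(DE3) pLysS E. coli, glutathione-purified and incubated at 27 nM with 750 pM of a designed, T7-transcribed RNA oligo pool in RBNS binding buffer. Bound RNA was reverse transcribed with a 10-nucleotide barcoded primer, PCR-amplified and sequenced on a MiSeq with 200-cycle paired-end reads. Reads were joined with FLASH, aligned with HISAT2 and collapsed by barcode. The binding signal is the DEseq log2 fold change of read counts per sequence.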", "units": {"binding signal": "log2 fold change"}}
{"sequence": "GGUCACGUCUCAAUCAACUCUAAAGAGGGGGGGAAAACCCCUUUGCCCUCACUUUCAACAGCUCGCAGUCAAG", "binding signal": "0.415 ± 0.443"}
{"sequence": "GGUCACGUCUCAAUCAACUCCAUAGAGGGGGGGAAAACCCCUUUACCCUCACACUCAACAGCUCGCAGUCAAG", "binding signal": "0.698 ± 0.433"}
{"sequence": "GGUCACGUCUCAAUCAACUCCAUAGAGGGGGGGAAAACCCCUUUACCCUCACAUUCAACAGCUCGCAGUCAAG", "binding signal": "0.32 ± 0.406"}
{"sequence": "GGUCACGUCUCAAUCAACUCCUCAGAGGGGGGGAAAACCCCUUUACCCUCCACCUCAACAGCUCGCAGUCAAG", "binding signal": "0.326 ± 0.442"}
{"sequence": "GGUCACGUCUCAAUCAACUCAAUAGAGGGGGGGAAAACCCCUUUACCCUCCAUAUCAACAGCUCGCAGUCAAG", "binding signal": "0.379 ± 0.407"}
{"sequence": "GGUCACGUCUCAAUCAACUCAAUAGAGGGGGGGAAAACCCCUUUACCCUCCACCUCAACAGCUCGCAGUCAAG", "binding signal": "0.349 ± 0.417"}
{"sequence": "GGUCACGUCUCAAUCAACUCACAAGAGGGGGGGAAAACCCCUUUACCCUCGAUAUCAACAGCUCGCAGUCAAG", "binding signal": "0.383 ± 0.425"}
{"sequence": "GGUCACGUCUCAAUCAACUCCCCAGAGGGGGGGAAAACCCCUUUACCCUCCAUAUCAACAGCUCGCAGUCAAG", "binding signal": "0.573 ± 0.413"}
{"sequence": "GGUCACGUCUCAAUCAACUCCCCAGAGGGGGGGAAAACCCCUUUACCCUCCAUCUCAACAGCUCGCAGUCAAG", "binding signal": "0.313 ± 0.439"}
{"sequence": "GGUCACGUCUCAAUCAACUCUUUAGAGGGGGGGAAAACCCCUUUACCCUCGAUAUCAACAGCUCGCAGUCAAG", "binding signal": "0.336 ± 0.435"}
{"sequence": "GGUCACGUCUCAAUCAACUCAAUAGAGGGGGGGAAAACCCCUUUACCCUCGAUAUCAACAGCUCGCAGUCAAG", "binding signal": "0.435 ± 0.406"}
{"sequence": "GGUCACGUCUCAAUCAACUCAAACGAGGGGGGGAAAACCCCUUUACCCUCAACUUCAACAGCUCGCAGUCAAG", "binding signal": "0.35 ± 0.421"}
{"sequence": "GGUCACGUCUCAAUCAACUCAAACGAGGGGGGGAAAACCCCUUUACCCUCAUUCUCAACAGCUCGCAGUCAAG", "binding signal": "0.326 ± 0.393"}
{"sequence": "GGUCACGUCUCAAUCAACUCUUACGAGGGGGGGAAAACCCCUUUACCCUCUUCUUCAACAGCUCGCAGUCAAG", "binding signal": "0.477 ± 0.42"}
{"sequence": "GGUCACGUCUCAAUCAACUCUCACGAGGGGGGGAAAACCCCUUUACCCUCAACUUCAACAGCUCGCAGUCAAG", "binding signal": "0.363 ± 0.418"}
{"sequence": "GGUCACGUCUCAAUCAACUCUUACGAGGGGGGGAAAACCCCUUUACCCUCACACUCAACAGCUCGCAGUCAAG", "binding signal": "0.321 ± 0.386"}
{"sequence": "GGUCACGUCUCAAUCAACUCUCACGAGGGGGGGAAAACCCCUUUACCCUCUUACUCAACAGCUCGCAGUCAAG", "binding signal": "0.346 ± 0.439"}
{"sequence": "GGUCACGUCUCAAUCAACUCUAACGAGGGGGGGAAAACCCCUUUACCCUCUAUAUCAACAGCUCGCAGUCAAG", "binding signal": "0.308 ± 0.434"}
{"sequence": "GGUCACGUCUCAAUCAACUCUAACGAGGGGGGGAAAACCCCUUUACCCUCAACUUCAACAGCUCGCAGUCAAG", "binding signal": "0.426 ± 0.419"}
{"sequence": "GGUCACGUCUCAAUCAACUCUUUCGAGGGGGGGAAAACCCCUUUACCCUCAUACUCAACAGCUCGCAGUCAAG", "binding signal": "0.524 ± 0.429"}
{"sequence": "GGUCACGUCUCAAUCAACUCCUUCGAGGGGGGGAAAACCCCUUUACCCUCACCUUCAACAGCUCGCAGUCAAG", "binding signal": "0.36 ± 0.426"}
{"sequence": "GGUCACGUCUCAAUCAACUCAACGGAGGGGGGGAAAACCCCUUUACCCUCAACAUCAACAGCUCGCAGUCAAG", "binding signal": "0.308 ± 0.444"}
{"sequence": "GGUCACGUCUCAAUCAACUCCUUCGAGGGGGGGAAAACCCCUUUACCCUCUUCAUCAACAGCUCGCAGUCAAG", "binding signal": "0.429 ± 0.434"}
{"sequence": "GGUCACGUCUCAAUCAACUCCUUCGAGGGGGGGAAAACCCCUUUACCCUCUUAAUCAACAGCUCGCAGUCAAG", "binding signal": "0.305 ± 0.422"}
{"sequence": "GGUCACGUCUCAAUCAACUCCUUCGAGGGGGGGAAAACCCCUUUACCCUCACAAUCAACAGCUCGCAGUCAAG", "binding signal": "0.304 ± 0.425"}
{"sequence": "GGUCACGUCUCAAUCAACUCUUUCGAGGGGGGGAAAACCCCUUUACCCUCAUAAUCAACAGCUCGCAGUCAAG", "binding signal": "0.336 ± 0.429"}
{"sequence": "GGUCACGUCUCAAUCAACUCUUCGGAGGGGGGGAAAACCCCUUUACCCUCAAUCUCAACAGCUCGCAGUCAAG", "binding signal": "0.453 ± 0.428"}
{"sequence": "GGUCACGUCUCAAUCAACUCAAUCGAGGGGGGGAAAACCCCUUUACCCUCACCUUCAACAGCUCGCAGUCAAG", "binding signal": "0.499 ± 0.434"}
{"sequence": "GGUCACGUCUCAAUCAACUCAACUCCCAGGGAAAGCCCUGGUAUACUCAACAGCUCGCAGUCAAG", "binding signal": "0.301 ± 0.289"}
{"sequence": "GGUCACGUCUCAAUCAACUCUACUUCCAGGGAAACCCCUGGUAUACUCAACAGCUCGCAGUCAAG", "binding signal": "0.362 ± 0.285"}
{"sequence": "GGUCACGUCUCAAUCAACUCAAUUUCCAGGGAAAGCCCUGGUAUACUCAACAGCUCGCAGUCAAG", "binding signal": "0.343 ± 0.255"}
{"sequence": "GGUCACGUCUCAAUCAACUCAACUUCCAGGGAAAACCCUGGUAUACUCAACAGCUCGCAGUCAAG", "binding signal": "0.373 ± 0.293"}
{"sequence": "GGUCACGUCUCAAUCAACUCGCAAGAGGGGGGGAAAACCCCUUUACCCUCAAUUUCAACAGCUCGCAGUCAAG", "binding signal": "0.343 ± 0.444"}
{"sequence": "GGUCACGUCUCAAUCAACUCGCAAGAGGGGGGGAAAACCCCUUUACCCUCAAAUUCAACAGCUCGCAGUCAAG", "binding signal": "0.308 ± 0.444"}
{"sequence": "GGUCACGUCUCAAUCAACUCACUAGAGGGGGGGAAAACCCCUUUACCCUCAAUUUCAACAGCUCGCAGUCAAG", "binding signal": "0.352 ± 0.409"}
{"sequence": "GGUCACGUCUCAAUCAACUCUCUAGAGGGGGGGAAAACCCCUUUACCCUCACUUUCAACAGCUCGCAGUCAAG", "binding signal": "0.308 ± 0.399"}
